Counter-ions that a name gives are not always drawn.
What was measured:
Conditions in all cases: 20 µM; incubation time: 27 h, anaerobic, 37 °C;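 for the amine columns active = adjusted P below 0.05 in both replicates with a change the same way and a mean fold change under 0.8 or over 1.25; inactive = the rest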
[1] = test system: Clostridium sporogenes DSM 1664; assay: growth (OD595) fold change vs plate DMSO controls (fold change (ratio)); higher = more growth
Outline: (§1)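 Anaerobic mGAM cultures in 96-well plates were grown for 27 h at 37 °C, and absorbance was then read at 595 nm. After blank and compound background correction with 20 µM compound solutions in water, a calibration factor of 5 gave OD. Growth is the fold change relative to the median of each plate's DMSO controls. Values are means of 2 biological replicates, with fold changes above 1.5 set to NA.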

Escherichia coli IAI1 [2] = assay: as above
Outline: as §1

[3] = test system: Klebsiella aerogenes DSM 30053; assay: as above
Outline: as §1

[4] = test system: Ruminococcus gnavus DSM 108212; assay: as above
Outline: as §1

[5] = test system: Klebsiella aerogenes DSM 30053; assay: fold change of Histamine concentration vs plate DMSO controls (fold change (ratio)); higher = more amine produced, active = hit call of the paper (significant change in both replicates, either direction)
Outline: (§2)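 Using LC–triple-quadrupole MS with dynamic MRM, amines were quantified against external calibration curves and corrected for drift within each batch. Samples were whole anaerobic mGAM cultures of four gut strains, grown 27 h at 37 °C from OD 0.1 before 1:1 dilution, extracted with cold acetonitrile/methanol containing 0.1% formic acid and centrifuged. Compounds were present at 20 µM final (sweeteners at 50 µM final). The numbers are fold changes versus plate DMSO controls, each the mean of 2 biological replicates.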

[6] = test system: Clostridium sporogenes DSM 1664; assay: fold change of Tryptamine concentration vs plate DMSO controls (fold change (ratio)); higher = more amine produced, active = hit call of the paper (significant change in both replicates, either direction)
Outline: as §2

[7] = test system: Ruminococcus gnavus DSM 108212; assay: as above
Outline: as §2

Escherichia coli IAI1 [8] = assay: fold change of Putrescine concentration vs plate DMSO controls (fold change (ratio)); higher = more amine produced, active = hit call of the paper (significant change in both replicates, either direction)
Outline: as §2

[9] = test system: Klebsiella aerogenes DSM 30053; assay: as above
Outline: as §2

Escherichia coli IAI1 [10] = assay: fold change of Cadaverine concentration vs plate DMSO controls (fold change (ratio)); higher = more amine produced, active = hit call of the paper (significant change in both replicates, either direction)
Outline: as §2

[11] = test system: Klebsiella aerogenes DSM 30053; assay: as above
Outline: as §2

[12] = test system: Ruminococcus gnavus DSM 108212; assay: fold change of 2-Phenylethylamine concentration vs plate DMSO controls (fold change (ratio)); higher = more amine produced, active = hit call of the paper (significant change in both replicates, either direction)
Outline: as §2

Compound: N#Cc1cc(Br)c(O)c(Br)c1
- growth [1]: 0.976
- growth (Escherichia coli IAI1 [2]): 0.821
- growth [3]: 0.928
- growth [4]: 0.963
- fold change of Histamine concentration [5]: 1.02 (inactive)
- fold change of Tryptamine concentration [6]: 0.955 (inactive)
- fold change of Tryptamine concentration [7]: 1.02 (inactive)
- fold change of Putrescine concentration (Escherichia coli IAI1 [8]): 1.23 (inactive)
- fold change of Putrescine concentration [9]: 0.978 (inactive)
- fold change of Cadaverine concentration (Escherichia coli IAI1 [10]): 1.29 (active)
- fold change of Cadaverine concentration [11]: 0.978 (inactive)
- fold change of 2-Phenylethylamine concentration [12]: 1.01 (inactive)

Compound: CCCCCCCCCCCCN=C(N)N
- growth [1]: 1.1
- growth (Escherichia coli IAI1 [2]): 0.995
- growth [3]: 1.02
- growth [4]: 1.19
- fold change of Histamine concentration [5]: 1.03 (inactive)
- fold change of Tryptamine concentration [6]: 0.927 (inactive)
- fold change of Tryptamine concentration [7]: 0.896 (inactive)
- fold change of Putrescine concentration (Escherichia coli IAI1 [8]): 1.01 (inactive)
- fold change of Putrescine concentration [9]: 1.06 (inactive)
- fold change of Cadaverine concentration (Escherichia coli IAI1 [10]): 0.951 (inactive)
- fold change of Cadaverine concentration [11]: 1.03 (inactive)
- fold change of 2-Phenylethylamine concentration [12]: 0.893 (inactive)

Compound: CS(=O)(=O)c1ccc(C(=O)C2C(=O)CCCC2=O)c([N+](=O)[O-])c1
- growth [1]: 1.1
- growth (Escherichia coli IAI1 [2]): 1.02
- growth [3]: 1
- growth [4]: 1.02
- fold change of Histamine concentration [5]: 1.02 (inactive)
- fold change of Tryptamine concentration [6]: 0.928 (inactive)
- fold change of Tryptamine concentration [7]: 1 (inactive)
- fold change of Putrescine concentration (Escherichia coli IAI1 [8]): 0.929 (inactive)
- fold change of Putrescine concentration [9]: 0.946 (inactive)
- fold change of Cadaverine concentration (Escherichia coli IAI1 [10]): 0.973 (inactive)
- fold change of Cadaverine concentration [11]: 1.08 (inactive)
- fold change of 2-Phenylethylamine concentration [12]: 0.999 (inactive)

Compound: COc1ccc2c(c1)[C@]13CCCC[C@@H]1[C@H](C2)N(C)CC3 [Dextromethorphan hydrobromide monohydrate]
- growth [1]: 1.05
- growth (Escherichia coli IAI1 [2]): 0.975
- growth [3]: 1.05
- growth [4]: 0.761
- fold change of Histamine concentration [5]: 0.977 (inactive)
- fold change of Tryptamine concentration [6]: 0.991 (inactive)
- fold change of Tryptamine concentration [7]: 0.998 (inactive)
- fold change of Putrescine concentration (Escherichia coli IAI1 [8]): 0.962 (inactive)
- fold change of Putrescine concentration [9]: 0.999 (inactive)
- fold change of Cadaverine concentration (Escherichia coli IAI1 [10]): 1.01 (inactive)
- fold change of Cadaverine concentration [11]: 1.02 (inactive)
- fold change of 2-Phenylethylamine concentration [12]: 1.04 (inactive)

Compound: CN1CCC2(C)c3cc(O)ccc3N(C)C12 (single isomer, unassigned; (-)) [(-) Eseroline fumarate salt]
- growth [1]: 1.01
- growth (Escherichia coli IAI1 [2]): 1.04
- growth [3]: 1.03
- growth [4]: 1.16
- fold change of Histamine concentration [5]: 1 (inactive)
- fold change of Tryptamine concentration [6]: 1.02 (inactive)
- fold change of Tryptamine concentration [7]: 0.951 (inactive)
- fold change of Putrescine concentration (Escherichia coli IAI1 [8]): 0.99 (inactive)
- fold change of Putrescine concentration [9]: 1 (inactive)
- fold change of Cadaverine concentration (Escherichia coli IAI1 [10]): 0.994 (inactive)
- fold change of Cadaverine concentration [11]: 0.995 (inactive)
- fold change of 2-Phenylethylamine concentration [12]: 0.954 (inactive)

Compound: CN1C[C@H](C(=O)N[C@]2(C)O[C@@]3(O)[C@@H]4CCCN4C(=O)[C@H](Cc4ccccc4)N3C2=O)C[C@@H]2c3cccc4[nH]cc(c34)C[C@H]21 [Dihydroergotamine tartrate]
- growth [1]: 1.2
- growth (Escherichia coli IAI1 [2]): 1.13
- growth [3]: 1.1
- growth [4]: 0.827
- fold change of Histamine concentration [5]: 0.89 (inactive)
- fold change of Tryptamine concentration [6]: 0.928 (inactive)
- fold change of Tryptamine concentration [7]: 0.982 (inactive)
- fold change of Putrescine concentration (Escherichia coli IAI1 [8]): 1.06 (inactive)
- fold change of Putrescine concentration [9]: 0.984 (inactive)
- fold change of Cadaverine concentration (Escherichia coli IAI1 [10]): 0.966 (inactive)
- fold change of Cadaverine concentration [11]: 1.01 (inactive)
- fold change of 2-Phenylethylamine concentration [12]: 0.921 (inactive)

Compound: O=C(O[C@H]1C[N+]2(CCCOc3ccccc3)CCC1CC2)C(O)(c1cccs1)c1cccs1 [Aclidinium bromide]
- growth [1]: 1.12
- growth (Escherichia coli IAI1 [2]): 1.08
- growth [3]: 1.03
- growth [4]: 1.14
- fold change of Histamine concentration [5]: 1.05 (inactive)
- fold change of Tryptamine concentration [6]: 1.01 (inactive)
- fold change of Tryptamine concentration [7]: 0.985 (inactive)
- fold change of Putrescine concentration (Escherichia coli IAI1 [8]): 1.08 (inactive)
- fold change of Putrescine concentration [9]: 1 (inactive)
- fold change of Cadaverine concentration (Escherichia coli IAI1 [10]): 0.982 (inactive)
- fold change of Cadaverine concentration [11]: 1 (inactive)
- fold change of 2-Phenylethylamine concentration [12]: 0.963 (inactive)

Compound: Cc1ccc(/N=C/N(C)/C=N/c2ccc(C)cc2C)c(C)c1
- growth [1]: 0.953
- growth (Escherichia coli IAI1 [2]): 1.05
- growth [3]: 1.03
- growth [4]: 1.06
- fold change of Histamine concentration [5]: 1.03 (inactive)
- fold change of Tryptamine concentration [6]: 0.98 (inactive)
- fold change of Tryptamine concentration [7]: 0.939 (inactive)
- fold change of Putrescine concentration (Escherichia coli IAI1 [8]): 0.981 (inactive)
- fold change of Putrescine concentration [9]: 1.01 (inactive)
- fold change of Cadaverine concentration (Escherichia coli IAI1 [10]): 1.01 (inactive)
- fold change of Cadaverine concentration [11]: 0.991 (inactive)
- fold change of 2-Phenylethylamine concentration [12]: 0.926 (inactive)

Compound: Oc1ccc(Cl)cc1Cc1cc(Cl)ccc1O
- growth [1]: 0.8
- growth (Escherichia coli IAI1 [2]): 0.854
- growth [3]: 0.898
- growth [4]: 0.861
- fold change of Histamine concentration [5]: 1.12 (inactive)
- fold change of Tryptamine concentration [6]: 0.557 (inactive)
- fold change of Tryptamine concentration [7]: 0.513 (active)
- fold change of Putrescine concentration (Escherichia coli IAI1 [8]): 1.15 (inactive)
- fold change of Putrescine concentration [9]: 0.996 (inactive)
- fold change of Cadaverine concentration (Escherichia coli IAI1 [10]): 1.66 (active)
- fold change of Cadaverine concentration [11]: 0.986 (inactive)
- fold change of 2-Phenylethylamine concentration [12]: 0.605 (inactive)

Compound: CC[C@@H](C(=O)[C@@H](C)[C@@H](O)[C@H](C)[C@@H]1O[C@@H]([C@@H](CC)C(=O)O)CC[C@@H]1C)[C@H]1O[C@]2(C=C[C@@H](O)[C@]3(CC[C@@](C)([C@H]4CC[C@](O)(CC)[C@H](C)O4)O3)O2)[C@H](C)C[C@@H]1C [Salinomycin sodium]
- growth [1]: 0.000863
- growth (Escherichia coli IAI1 [2]): 1.01
- growth [3]: 0.976
- growth [4]: 0.156
- fold change of Histamine concentration [5]: 1.02 (inactive)
- fold change of Tryptamine concentration [6]: 0.0211 (active)
- fold change of Tryptamine concentration [7]: 0.152 (active)
- fold change of Putrescine concentration (Escherichia coli IAI1 [8]): 0.929 (inactive)
- fold change of Putrescine concentration [9]: 0.993 (inactive)
- fold change of Cadaverine concentration (Escherichia coli IAI1 [10]): 1.01 (inactive)
- fold change of Cadaverine concentration [11]: 0.996 (inactive)
- fold change of 2-Phenylethylamine concentration [12]: 0.177 (active)

Compound: COC(=O)Nc1nc2ccccc2[nH]1
- growth [1]: 0.898
- growth (Escherichia coli IAI1 [2]): 0.977
- growth [3]: 0.989
- growth [4]: 0.903
- fold change of Histamine concentration [5]: 1.01 (inactive)
- fold change of Tryptamine concentration [6]: 0.968 (inactive)
- fold change of Tryptamine concentration [7]: 0.959 (inactive)
- fold change of Putrescine concentration (Escherichia coli IAI1 [8]): 0.997 (inactive)
- fold change of Putrescine concentration [9]: 1 (inactive)
- fold change of Cadaverine concentration (Escherichia coli IAI1 [10]): 1 (inactive)
- fold change of Cadaverine concentration [11]: 0.989 (inactive)
- fold change of 2-Phenylethylamine concentration [12]: 0.951 (inactive)

Compound: CN(C)C(=O)Oc1cccc([N+](C)(C)C)c1 [Neostigmine bromide]
- growth [1]: 0.939
- growth (Escherichia coli IAI1 [2]): 0.975
- growth [3]: 1.01
- growth [4]: 0.886
- fold change of Histamine concentration [5]: 0.992 (inactive)
- fold change of Tryptamine concentration [6]: 1.07 (inactive)
- fold change of Tryptamine concentration [7]: 1.03 (inactive)
- fold change of Putrescine concentration (Escherichia coli IAI1 [8]): 0.992 (inactive)
- fold change of Putrescine concentration [9]: 0.998 (inactive)
- fold change of Cadaverine concentration (Escherichia coli IAI1 [10]): 1.02 (inactive)
- fold change of Cadaverine concentration [11]: 1 (inactive)
- fold change of 2-Phenylethylamine concentration [12]: 1.01 (inactive)

Compound: C[C@]12CC[C@H](O)CC1=CC[C@@H]1[C@@H]2CC[C@]2(C)C(=O)CC[C@@H]12 [Prasterone]
- growth [1]: 1.17
- growth (Escherichia coli IAI1 [2]): 1.01
- growth [3]: 1.04
- growth [4]: 1.07
- fold change of Histamine concentration [5]: 0.984 (inactive)
- fold change of Tryptamine concentration [6]: 0.972 (inactive)
- fold change of Tryptamine concentration [7]: 0.985 (inactive)
- fold change of Putrescine concentration (Escherichia coli IAI1 [8]): 1 (inactive)
- fold change of Putrescine concentration [9]: 0.999 (inactive)
- fold change of Cadaverine concentration (Escherichia coli IAI1 [10]): 1.05 (inactive)
- fold change of Cadaverine concentration [11]: 0.991 (inactive)
- fold change of 2-Phenylethylamine concentration [12]: 1 (inactive)

— the supplement of paper PMC12494721
